The whole screen tested about 2,100 compounds, of which about 670 (32%) were called active. Roughly 50% stayed inconclusive and do not appear here. The list shows a part of the results. Values without a mark were called inactive. Calls follow the shape of the dose curve; as a rule, active = well fitted inhibition curve with a large enough effect; inconclusive = small, poorly fitted or top-dose-only effect; inactive = no such curve, though single readings can be large or run the other way.
Test: CMV-Luciferase Counterscreen for Inhibitors of ATXN expression; also: nearly all actives have a fitted effect of over 55% in size
Details: HEK-293 CMV-luciferase reporter, luminescence, 24 h; series mostly up to 57.5 µM
% is scaled to controls: 0 for no effect and ±100 for the full control effect; potency is read from the fitted curve at half-maximal effect.

Row | Structure (SMILES) | Potency | activity change, negative = inhibition
1 | Cc1ccc(OCCCC(=O)NNC(=O)c2ccccn2)cc1 | 11.2 µM (active) | –
2 | O=C(c1cccc(Cl)c1)c1nn(-c2ccccc2)c(=O)cc1C(F)(F)F | 25.1 µM (active) | –
3 | CC(C)(C)c1ccc(NC(=O)N2CCCN(c3c(Cl)cncc3Cl)CC2)cc1 | inactive | –
4 | Nc1nc(NCCCN2CCOCC2)nc(Nc2ccccc2F)c1[N+](=O)[O-] | inactive | –
5 | CC(=O)NC(c1ccc(C(C)C)cc1)c1ccc2cccnc2c1O (stereo not given) | 1.26 µM (active) | –
6 | Cc1ccc2[nH]c(O)c(N=NC(=O)C3CC3c3ccccc3)c2c1Br (stereo not given) | – | -21.9% [at 11.4 µM]
7 | CC1(C)C(C=C(Cl)Cl)C1C(=O)Nc1ccc([N+](=O)[O-])cc1 (stereo not given) | 20 µM (active) | –
8 | Cc1ccc(OCC(=O)N/N=C/c2cccc3cccnc23)cc1 | 20 µM (active) | –
9 | COc1ccc(CC(=O)Nc2nc(-c3ccc(OC)c(OC)c3)cs2)cc1OC | 3.55 µM (active) | –
10 | O=C(Nc1ccc(N2CCOCC2)c(Cl)c1)c1c(F)c(F)c(F)c(F)c1F | – | 29.5% [at 11.4 µM]
11 | COc1ccccc1-c1ccc2c(c1)C(C)(Cc1cccc(F)c1)C(=O)N2 (stereo not given) | 28.2 µM (active) | –
12 | O=C(OCCN1C(=O)c2cccc3c(N4CCOCC4)ccc(c23)C1=O)c1ccccc1Cl | 15.8 µM (active) | –
13 | O=C(CSc1nnnn1-c1ccccc1)Nc1nsc(-c2ccccc2)n1 | inactive | –
14 | CC(=O)Nc1ccc(NC2=Nc3ccccc3N3C2=Nc2c(c(C)nn2-c2ccccc2)C3c2ccccc2)cc1 (stereo not given) | 1.12 µM (active) | –
15 | Cc1ccc(C)c(OCCCC(=O)Nc2nccs2)c1 | inactive | –
16 | COc1ccc(NC(=O)N2CCN(c3nc(-c4cccc(OC)c4)cs3)CC2)cc1 | 3.55 µM (active) | –
17 | CCNc1ccc(Br)cc(C(=O)/C=C/c2ccccc2Cl)c1=O | – | -8.42% [at 11.4 µM]
18 | CN(C)CCCN(C(=O)c1ccc2c(c1)CCCC2)c1nc2cc3c(cc2s1)OCO3 | inactive | –
19 | COc1cccc(/C=N/NC(=O)CNC(=O)C2COc3ccccc3O2)c1O (stereo not given) | 7.94 µM (active) | –
20 | CCN(CC)CCn1nc2c3c(cccc3c1=O)-c1ccccc1-2 | 8.91 µM (active) | –
21 | CC(C)(C)c1cc(C(=O)NNc2cc(C(F)(F)F)ccc2Cl)n(Cc2ccccc2)n1 | inactive | –
22 | Cc1ccc(S(=O)(=O)/C(=C/Cl)NC(=O)c2ccccc2)cc1 | 11.2 µM (active) | –
23 | O=C1C=C(NCCc2cc(Br)c(O)c(Br)c2)C(=O)c2ncccc21 | 8.91 µM (active) | –
24 | Cc1nc(N2CCN(c3ccccn3)CC2)c2c(C)c(C(=O)N3CCN(c4ccc(F)cc4)CC3)sc2n1 | 14.1 µM (active) | –
25 | O=c1c2ccccc2sc2c(CO)ccc(NCCN3CCCCC3)c12 | 22.4 µM (active) | –
26 | COC(=O)Cc1[nH]n(-c2nc3ccccc3s2)c(=O)c1C(C)=Nc1ccc(C)cc1 | 0.501 µM (active) | –
27 | CC(SC(C)C(=O)NN=Cc1cccc(Cl)c1)C(=O)NN=Cc1cccc(Cl)c1 (stereo not given) | – | -24.3% [at 11.4 µM]
28 | CNc1ccccc1C(=O)OC(C)C(=O)Nc1ccc(Cl)cn1 (stereo not given) | – | 94.6% [at 11.4 µM]

Row | Structure (SMILES) | Potency | activity change, negative = inhibition
29 | CCN(CC)CCC(=O)Nc1cccc2c1C(=O)c1ccccc1C2=O | – | -4.68% [at 11.4 µM]
30 | c1ccc(COc2ncnc3c2ncn3CCCN2CCN(Cc3cccc4ccccc34)CC2)cc1 | 14.1 µM (active) | –
31 | O=C(NNC(=O)C12CC3CC(CC(C3)C1)C2)c1ccccn1 | 8.91 µM (active) | –
32 | CCN(CC)c1ccc(/C=C/c2cccc[n+]2C)c(OC)c1 | 2 µM (active) | –
33 | Cn1nnnc1Sc1ncnc2scc(-c3cccs3)c12 | 11.2 µM (active) | –
34 | O=C(Nc1ccc(Cl)c([N+](=O)[O-])c1)c1ccc(NCCCN2CCOCC2)c([N+](=O)[O-])c1 | inactive | –
35 | Cc1ccc(C(C)C)c(OCc2ccc(C(=O)N/N=C/c3cccc(O)c3O)cc2)c1 | 2.82 µM (active) | –
36 | Cc1sc2cc3c(c(C(=O)c4ccccc4)[n+]2c1C)-c1cccc2cccc-3c12 | 3.16 µM (active) | –
37 | CC(=O)N1CCN(c2ccc(Oc3ccc([N+](=O)[O-])c(C(F)(F)F)c3)cc2)CC1 | 7.94 µM (active) | –
38 | Oc1c(C(Nc2ccccn2)c2cccnc2)cc(Cl)c2cccnc12 (stereo not given) | 12.6 µM (active) | –
39 | CCC(=O)NC(c1ccc(Cl)cc1Cl)c1ccc2cccnc2c1O (stereo not given) | 2.24 µM (active) | –
40 | O=C(CCc1ccccc1)N/N=C/c1cc(Br)ccc1O | 0.891 µM (active) | –
41 | COc1ccc(-c2csc(NC(=O)C3CCN(c4ncnc5sc(C)c(C)c45)CC3)n2)cc1OC | 3.55 µM (active) | –
42 | CCC(CC)C(=O)c1c[nH]c(C(=O)NCc2ccccn2)c1 | inactive | –
43 | CCn1c(C)cc(C(=O)CN2C(=O)c3ccccc3S2(=O)=O)c1C | 0.398 µM (active) | –
44 | CCCCN(C(=O)c1cccc2c(=O)c(C)c(-c3ccccc3)oc12)c1ccccc1 | 12.6 µM (active) | –
45 | CC1(S(=O)(=O)O)CC(=O)c2ccccc2C1=O (stereo not given) | 28.2 µM (active) | –
46 | O=[N+]([O-])c1ccc(/C=N/N=C/c2ccc([N+](=O)[O-])o2)o1 | 14.1 µM (active) | –
47 | CCCCOC(=O)/C=C\C(=O)NC(N)=O | 14.1 µM (active) | –
48 | COc1cccc2c1C(CO)N1C(C#N)C3CC(C(=O)O)C(C1C2)N3C (stereo not given) | inactive | –
49 | Cc1ccc(/C=C2\SC(=S)N(CCCC(=O)Nc3cc(C)on3)C2=O)cc1 | 3.55 µM (active) | –
50 | NC(=O)c1c(NC(=O)c2ccc(S(=O)(=O)N3CCOCC3)cc2)sc2c1CCCCC2 | – | -13.6% [at 11.4 µM]
51 | CCn1c(CCC(=O)Nc2nc3c(s2)CCCC3)nc2cc(S(=O)(=O)N(C)C)ccc21 | – | 4.42% [at 11.4 µM]
52 | C[C@@H]1C[C@@H]2O[C@H]2/C=C\C=C\C(=O)Cc2c(Cl)c(O)cc(O)c2C(=O)O1 | – | 25.3% [at 11.4 µM]
53 | Cn1nnnc1Sc1ncnc2scc(-c3ccc[nH]3)c12 | 20 µM (active) | –
54 | Cc1ccc(C)c(N2CCN(C(=O)CCCCCn3c(=S)[nH]c4ccc(N5CCOCC5)cc4c3=O)CC2)c1 | 3.16 µM (active) | –
55 | N=c1c2c(n(Cc3cccc(Cl)c3)c3c1CCC3)CCCC2 | 3.16 µM (active) | –

Reference: PubChem BioAssay AID1745847 (National Center for Advancing Translational Sciences (NCATS), 2022)
